Screening data deposited in PubChem by National Center for Advancing Translational Sciences (NCATS).
Mito fusion yeast: inhibitors of mitochondrial division or activators of mitochondrial fusion. S. cerevisiae fusion-defective mutant growth rescue, CellTiterGlo 48 h. Potency, µM (series often up to 46.1 µM), for inactives: top-dose growth rescue (activation), hits mostly activators. actives 0.23% (n = 320,000); also: % of control where 0% means no effect; nearly all actives have a fitted effect of over 45% in size
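Compounds are tested for their ability to restore growth of mitochondrial fusion-defective yeast strains at non-permissive 37C in YPEG medium over 48 hours. Viability is quantified by luciferase luminescence.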
GCN5L2 inh: inhibitors of human GCN5L2 histone acetyltransferase; AID 504327; Potency, µM (doses to about 58.9 µM), without a hit: at the highest dose activity change, negative = inhibition, most hits filed as inhibitors; GCN5L2 HAT assay, ThioGlo1 CoA-SH fluorescence; actives 0.21% (n = 390,000); Q92830; also: % is scaled to controls: 0 for no effect and ±100 for the full control effect
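GCN5L2 (20 nM) in 50mM HEPES pH 7.5, 0.1mM EDTA, 0.01% Tween-20 preincubated 15 min with compounds at room temperature. Reaction started with H3(1-25) 75uM, acetyl-CoA 70uM, ThioGlo1 50uM; CoA-thiol fluorescence (Ex340/Em540) read at 0 and 20 min.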
PKM2 activator: PKM2 (human) enzyme activation; AID 1631; actives 0.34% (n = 260,000); P14618; Potency, µM (titrated, usually from 57.5 µM), inactives show at the top dose activation, hits mostly activators; purified PKM2, Kinase-Glo ATP luminescence, activation; response scale: 0% is enzyme alone, no compound; also: % is scaled to controls: 0 for no effect and ±100 for the full control effect; nearly all actives have a fitted effect of over 55% in size
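ATP formation by purified human PK-M2, quantified via coupled luciferase luminescence after 1 h at room temperature with 0.1 mM ADP and 0.5 mM PEP final.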
VDR inhibitor: vitamin D3 receptor (human) inhibition; actives 0.93% (n = 400,000); AID 504847; VDR-SRC2-3 peptide fluorescence polarization, 2 h; Potency, µM, for the others: max response, negative = inhibition, most hits filed as inhibitors; P11473; also: % is scaled to controls: 0 for no effect and ±100 for the full control effect
Target sequence (P11473 whole entry, looked up): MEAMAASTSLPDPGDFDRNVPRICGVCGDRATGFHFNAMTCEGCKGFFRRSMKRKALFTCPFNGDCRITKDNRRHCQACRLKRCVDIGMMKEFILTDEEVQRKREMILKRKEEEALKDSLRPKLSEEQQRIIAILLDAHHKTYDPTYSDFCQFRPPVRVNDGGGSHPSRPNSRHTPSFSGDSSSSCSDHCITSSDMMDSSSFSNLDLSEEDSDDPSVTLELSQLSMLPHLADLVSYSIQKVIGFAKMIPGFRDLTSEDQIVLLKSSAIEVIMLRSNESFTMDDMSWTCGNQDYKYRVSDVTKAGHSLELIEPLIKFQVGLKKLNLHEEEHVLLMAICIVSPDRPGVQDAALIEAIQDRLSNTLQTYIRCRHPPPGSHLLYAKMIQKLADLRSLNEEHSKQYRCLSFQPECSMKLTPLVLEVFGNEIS
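Compounds are added to VDR with labelled SRC2-3 coactivator peptide and held 2 h at room temperature. Inhibition of the VDR–peptide interaction is then read as a change in fluorescence polarization.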
PLK1 PBD inh: PLK1 (human) polo-box domain binding inhibition; P53350; Plk1 PBD binding of FITC phosphopeptide, fluorescence polarization; Potency, µM, for the others: max response, negative = inhibition, hits mostly inhibitors; actives 2.8% (n = 360,000); also: series mostly up to about 57 µM; % is scaled to controls: 0 for no effect and ±100 for the full control effect; nearly all actives have a fitted effect of over 65% in size
GLS inhibitor: glutaminase GLS (human) inhibition | O94925 | GLS enzymatic activity, qHTS titration | Potency, µM (doses to about 45.5 µM), for inactives: top-dose activity change, negative = inhibition, most hits filed as inhibitors | actives 0.21% (n = 410,000); also: % is scaled to controls: 0 for no effect and ±100 for the full control effect
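hKGA in 45 mM KH2PO4 (pH 8.2), 0.02% Tween-20 with compound, then 1mM L-Glutamine (stock as added) plus glutamate oxidase/HRP/Amplex red coupling mix. Fluorescence read initially and after 30 min at RT; signal change reflects glutamate formation.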
* marks the source's active call; other numbers are inactive results; [ ] = dose if it differs, or a comment. Compounds with a hit are over-represented: about 3.4% of the library has one in this group of screens. Calls follow the shape of the dose curve; as a rule, active = well fitted curve in the direction sought with a large enough effect; inconclusive = small, poorly fitted or top-dose-only effect, or another doubt; inactive = no such curve, though single readings can be large; an effect the other way counts as inactive or inconclusive. Potency is read from the fitted curve at half-maximal effect.

For CCOn1c(=O)c(-c2ccc(Br)cc2)[n+]([O-])c2ccccc21 the results were Mito fusion yeast -0.6%, GCN5L2 inh -7.6%, VDR inhibitor 3.0%, PLK1 PBD inh -4.8% and GLS inhibitor 0.4%.
Screening CSc1nc(N)nc(SCC(=O)Nc2ccc(Cl)cc2)c1C#N returned Mito fusion yeast 7.8%, GCN5L2 inh -11.2%, PKM2 activator 3.98µM*, VDR inhibitor 10.7%, PLK1 PBD inh -10.9% and GLS inhibitor 2.2%.
COC(=O)C[C@@H]1C[C@H]2c3cc(NC(=O)Nc4ccccc4F)ccc3O[C@H]2[C@H](CO)O1 was read as PLK1 PBD inh 4.2% and GLS inhibitor 5.4%.
Screening CCOC(=O)c1c(NC(=O)c2ccccc2)sc2c1CCc1ccccc1-2 returned Mito fusion yeast -4.2%, GCN5L2 inh -26.3%, PKM2 activator -17.6%, VDR inhibitor 70.8µM*, PLK1 PBD inh 6.7µM* and GLS inhibitor -9.3%.
Screening Cc1ccc(NC(=O)CSc2ncc(S(=O)(=O)c3ccccc3)c(=O)[nH]2)cc1C returned Mito fusion yeast 6.2%, GCN5L2 inh 0.4%, PKM2 activator -25.2%, VDR inhibitor -5.0%, PLK1 PBD inh -18.3% and GLS inhibitor 15.5%.
For COc1ccc(-n2nc(C(=O)NCC(=O)NCc3cccc(F)c3)c3ccccc3c2=O)cc1Cl the results were Mito fusion yeast -1.1%, GCN5L2 inh -2.4%, PKM2 activator -1.5%, VDR inhibitor inconclusive, PLK1 PBD inh -3.7% and GLS inhibitor -8.2%.
Screening COc1cccc(Cn2c(=O)n(Cc3ccco3)c(=O)c3oc4ccccc4c32)c1 returned GCN5L2 inh -4.4%, VDR inhibitor -3.0% and GLS inhibitor 0.1%.
`Cc1ccc(S(=O)(=O)N2[C@@H](c3cccc(Cl)c3)C(C(=O)O)=CC[C@H]2c2cccc(Cl)c2)cc1` gave Mito fusion yeast 2.6%, GCN5L2 inh -0.2%, VDR inhibitor -18.3%, PLK1 PBD inh 26.7µM* and GLS inhibitor 19.2%.
For O=[N+]([O-])c1cc(Cl)ccc1N1CCCC1 the results were Mito fusion yeast 4.6%, GCN5L2 inh -3.7%, PKM2 activator -7.2%, VDR inhibitor 3.8%, PLK1 PBD inh -10.6% and GLS inhibitor -4.7%.
For COCCn1c(C)c(C)c2c(NCCc3ccccc3)ncnc21 the results were Mito fusion yeast 12.6%, GCN5L2 inh -1.2%, VDR inhibitor -7.8%, PLK1 PBD inh -6.2% and GLS inhibitor 2.6%.
`CC(=O)Nc1ccc(SC[C@H](Cc2ccccc2)N2CC[C@@H](C(C)(C)C)CCC2=O)cc1` gave Mito fusion yeast 9.7%, GCN5L2 inh -13.5%, VDR inhibitor inconclusive, PLK1 PBD inh 9.47µM* and GLS inhibitor -3.6%.
For O=C1/C(=C/c2ccc(N3CCOCC3)o2)SC(=Nc2ccccc2)N1CCc1c[nH]c2ccccc12 the results were Mito fusion yeast -14.1%, GCN5L2 inh 1.3%, PKM2 activator inconclusive, VDR inhibitor 79.4µM*, PLK1 PBD inh 27.2% and GLS inhibitor inconclusive.
O=C(COc1ccc(CNC[C@H]2O[C@@H](n3ccc(=O)[nH]c3=O)[C@H](O)[C@@H]2O)cc1)Nc1ccccn1 was read as PLK1 PBD inh -6.4% and GLS inhibitor -12.3%.
`COCCOc1ccc(C(F)(F)F)cc1Nc1nc2ccccc2o1` gave Mito fusion yeast -3.3%, GCN5L2 inh -13.9%, PKM2 activator inconclusive, VDR inhibitor inconclusive, PLK1 PBD inh 6.7µM* and GLS inhibitor 31.7%.
For CC1CCCCN1C(=O)c1ccc(Br)o1 (stereo unspecified) the results were Mito fusion yeast -1.2%, GCN5L2 inh inconclusive, PKM2 activator -1.9%, VDR inhibitor 2.9%, PLK1 PBD inh -0.7% and GLS inhibitor 3.0%.
Cc1nn(C)cc1C1C2=C(CC(C)(C)CC2=O)N(c2ccccc2)C2=C1C(=O)CC(C)(C)C2 was read as Mito fusion yeast 2.5%, GCN5L2 inh -1.5%, PKM2 activator -2.8%, VDR inhibitor -0.3%, PLK1 PBD inh -14.1% and GLS inhibitor 8.2%.
CN(C)CCC(=O)c1ccc2c(c1)OCO2 was read as Mito fusion yeast -0.5%, GCN5L2 inh 0.1%, PKM2 activator -0.6%, VDR inhibitor 79.4µM*, PLK1 PBD inh 18.9µM* and GLS inhibitor 7.8%.
O=C(O)c1ccc(N/N=C/c2ccc(-c3ccccc3)cc2)cc1 was read as Mito fusion yeast -25.7%, GCN5L2 inh inconclusive, PKM2 activator -2.7%, VDR inhibitor -15.3%, PLK1 PBD inh 26.7µM* and GLS inhibitor 10.0%.
For Cc1cccc(C)c1NC(=O)COC(=O)c1cc(=O)c2ccccc2o1 the results were Mito fusion yeast 2.2%, GCN5L2 inh -3.8%, PKM2 activator -1.8%, VDR inhibitor inconclusive, PLK1 PBD inh 21.2µM* and GLS inhibitor 29.1%.
Screening COc1cc(Br)ccc1C1CC(=O)C(C)C(c2ccc(Br)cc2OC)N1 (stereo unspecified) returned Mito fusion yeast 13.5%, GCN5L2 inh -4.0%, VDR inhibitor 12.7%, PLK1 PBD inh 5.2% and GLS inhibitor -13.3%.
Screening CC(C)(C)c1ccc(S(=O)(=O)/C=C\C#N)cc1 returned GCN5L2 inh 28.2µM* and VDR inhibitor 2µM*.
O=C(Nc1cccc(-c2ccc(F)cc2)c1)C1CCCN(C(=O)c2cscn2)C1 (stereo unspecified) was read as Mito fusion yeast 0.0%, GCN5L2 inh -19.6%, VDR inhibitor -3.8%, PLK1 PBD inh -7.1% and GLS inhibitor -4.5%.
For CCCCCCCCCCCCCCCC(=O)NCCCC(=O)O the results were VDR inhibitor 0.9%.
N#CCN(CC#N)C(=O)C1c2ccccc2Oc2ccccc21 was read as Mito fusion yeast -0.6%, GCN5L2 inh -2.2%, PKM2 activator 2.6%, VDR inhibitor -14.8%, PLK1 PBD inh 23.8µM* and GLS inhibitor 64.8%.
COc1cccc(N=Nc2c(=O)[nH]n3c(=O)c4c([nH]c23)CCC4)c1 was read as Mito fusion yeast -2.8%, GCN5L2 inh -14.4%, PKM2 activator 0.6%, VDR inhibitor -13.2%, PLK1 PBD inh 29.9µM* and GLS inhibitor 0.4%.
`COc1ccccc1N(CCC#N)C(=O)CSc1nnc2ccccn12` gave Mito fusion yeast 3.9%, GCN5L2 inh 1.0%, VDR inhibitor -11.6%, PLK1 PBD inh 3.6% and GLS inhibitor 6.3%.
`Cn1c(=O)n(Cc2ccccc2)c(=O)c2c1nc1n2CCS1` gave Mito fusion yeast -7.2%, GCN5L2 inh -0.9%, PKM2 activator 8.5%, VDR inhibitor -14.0%, PLK1 PBD inh -4.3% and GLS inhibitor 11.2µM*.
Cc1ccc(Cl)cc1NC(=S)Nn1cnnc1 was read as Mito fusion yeast -17.2%, GCN5L2 inh 4.2%, PKM2 activator 7.3%, VDR inhibitor 79.4µM*, PLK1 PBD inh 10.6µM* and GLS inhibitor -13.5%.
`COc1ccc(-c2c(-c3ccsc3)oc3ccc(N4CCOCC4)cc23)cc1` gave VDR inhibitor -6.1%, PLK1 PBD inh -1.6% and GLS inhibitor 3.1%.
